Bioassay records: PubChem BioAssay, several laboratories
In the library only some 1.9% were active in any assay of this set; here they are far more common.
PP1 counter: PP1-alpha phosphatase inhibitors, primary screen, counter-screen for PP5 inhibitor project, biochemical, fluorescence, OMFP substrate, single point | Serine/threonine-protein phosphatase PP1-alpha catalytic subunit (Homo sapiens), P62136 | purified PP1alpha | inhibition, % at 6.7 µM | hit rate 0.9% among 320,000 | AID 2235, 2010;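 active = inhibition above the mean inhibition of all tested compounds plus 3 SD, computed separately for each screening campaign, cut at about 15% in these data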
H9c2 protect: cardioprotection against H2O2-induced cell death, primary screen, uHTS, H9c2 cells, ATPLite luminescence; H9c2 cardiomyocytes, H2O2 injury protection, 2 h; protection from H2O2 cell death, % at 20 µM; hit rate 0.63% among 360,000;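 active = compounds giving at least 50% protection of heart cells from peroxide-induced death in the single-dose screen, raw or plate-pattern-corrected value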;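 also: 0% = DMSO wells with peroxide and 100% = DMSO wells without peroxide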
ATG4B inhibitor: ATG4B protease inhibitors, primary screen, biochemical, fluorescence, uHTS. ATG4B cleavage of LC3-PLA2, NBD-HPC fluorescence, 1 h. inhibition, % at 8.33 µM. Cysteine protease ATG4B (Homo sapiens), Q9Y4P1. hit rate 0.51% among 340,000; in the data active = inhibition above about 40%
PP5 inh: PP5 phosphatase inhibitors, primary screen, biochemical, fluorescence. Serine/threonine-protein phosphatase 5 (Homo sapiens), P53041. purified PP5c, OMFP substrate fluorescence. inhibition, % at 6.7 µM. hit rate 0.18% among 320,000. AID 1987, 2009;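 active = inhibition above the campaign's mean inhibition across all tested compounds plus 3 SD, cut at about 9.5% in these data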;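 also: 0% = DMSO only and 100% = 100 µM cantharidin control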
Target sequence (P53041 whole entry, looked up): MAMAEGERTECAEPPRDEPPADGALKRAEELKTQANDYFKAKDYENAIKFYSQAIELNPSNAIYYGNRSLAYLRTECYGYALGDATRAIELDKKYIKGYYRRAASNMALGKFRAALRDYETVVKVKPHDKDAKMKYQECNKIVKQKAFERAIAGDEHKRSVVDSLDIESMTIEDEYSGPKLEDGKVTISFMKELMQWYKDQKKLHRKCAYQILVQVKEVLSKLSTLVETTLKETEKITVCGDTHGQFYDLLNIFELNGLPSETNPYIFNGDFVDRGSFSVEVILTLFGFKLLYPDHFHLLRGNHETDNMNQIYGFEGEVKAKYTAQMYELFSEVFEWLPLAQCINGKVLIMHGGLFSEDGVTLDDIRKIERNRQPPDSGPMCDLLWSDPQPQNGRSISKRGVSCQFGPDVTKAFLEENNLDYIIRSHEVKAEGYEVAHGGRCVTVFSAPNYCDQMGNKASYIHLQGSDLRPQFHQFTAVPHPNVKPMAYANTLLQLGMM
PP1 confirm: PP1 phosphatase inhibitors, confirmation, biochemical, fluorescence, OMFP substrate, triplicate; shares compounds with PP1 counter; purified PP1alpha; inhibition, % at 6.7 µM; hit rate 52% among 1,900; AID 2358, 2010;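 active = mean PP1 inhibition above a set limit taken from the earlier primary screen, cut at about 15% in these data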
PP5 inh counter: PP5 phosphatase inhibition by PP1 hits, confirmation, counter-screen for PP1 inhibitor project, biochemical, fluorescence, triplicate | hit rate 4% among 1,900 | shares compounds with PP1 counter | purified PP5c, OMFP fluorescence | AID 2360, 2010 | inhibition, % at 6.7 µM;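 active = mean PP5 inhibition over triplicate wells above about 9.5% taken from the earlier PP1 screen, limit read from the data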
* marks the source's active call; other numbers are inactive results; . = no result shown; ! = not confirmed by another sample.

SMILES | PP1 counter | H9c2 protect | ATG4B inhibitor | PP5 inh | PP1 confirm | PP5 inh counter
Cc1ccc(-n2nc3c(c2NC(=O)/C=C\c2ccc4c(c2)OCO4)CSC3)cc1 | 20* | 20 | -8 | 4 | 13 | -2
O=C(Nc1nnc(C2CC2)o1)c1ccc(S(=O)(=O)N2CCc3ccccc3C2)cc1 | 30* | 20 | -13 | -2 | 31* | -1
C=CCN(CC=C)S(=O)(=O)c1ccc(C(=O)Nc2nnc(CSC)o2)cc1 | 22* | 8 | -9 | 0 | 19* | 7
O=[N+]([O-])c1cc(Br)c(O)c(/C=N/Nc2nnnn2-c2cccc3ccccc23)c1 | 21* | -16 | 17 | 8 | 23* | -4
Cc1cc(Cl)c(S(=O)(=O)N2CCN(c3ccc(F)cc3)CC2)cc1OCC(=O)NC1CCCCC1 | 18* | -15 | 6 | 6 | 2 | -2
Cc1ccc(NC(=S)NCCSc2ccc(Cl)cc2)cc1 | 5 | -11 | 8 | 4 | . | .
Cc1sc2nc(CN3CCCC3)nc(N3CCN(S(=O)(=O)c4cccs4)CC3)c2c1C | 27* | 8 | 25 | 1 | 13 | 0
Cc1csc(NC(=O)c2ccccc2[N+](=O)[O-])n1 | -5 | 1 | -3 | 1 | . | .
CC1=C(C(=O)Nc2cccc(C(=O)NC(C)c3ccccc3)c2)SCCO1 (centres undefined) | -2 | 0 | -8 | 3 | . | .
Cc1ccc(S(=O)(=O)NCC(=O)OCCOc2cccc(Cl)c2)cc1 | 2 | -17 | -9 | 4 | . | .
c1ccc2oc(SCc3cn4ccsc4n3)nc2c1 | 2 | -2 | -17 | 1 | . | .
COc1cccc(/C=N/Nc2cc(N3CCOCC3)ncn2)c1O | 25* | 17 | 0 | 4 | 20* | -5
COc1cc(OC)cc(C(=O)Nn2c(C)nc3ccccc3c2=O)c1 | 5 | 11 | -1 | 4 | . | .
CCCCCCSc1cccc(-c2nc3cc(C)ccn3c2NC2CCCCC2)c1 | 19* | -28 | 12 | 4 | 4 | 0
CCCn1c(CN2CCN(C(=O)OCC)CC2)nc2c1c(=O)n(C)c(=O)n2C | 55* | -18 | -10 | 4 | -5 | -3
Cc1nc(NCC(c2ccccc2)N(C)C)c2c(C)c(C)sc2n1 (centres undefined) | 2 | -5 | 27 | -1 | . | .
CCOC(=O)c1sc(N2N=C(C)/C(=C\c3ccc(OCC(=O)OC)cc3)C2=O)nc1C | 24* | 58* | 3 | 1 | 8 | 1
Cc1ccc(NC(=O)Cn2c(O)c(N=NC(N)=S)c3ccccc32)cc1 | 21* | 2 | 2 | 1 | 10 | -6
CCOc1ccccc1NC(=O)COC(=O)Cc1ccc(-c2ccccc2)cc1 | 21* | -4 | 15 | 3 | 16* | -3
O=C(c1ccco1)N1CCN(c2ncnc3sc4c(c23)CCC4)CC1 | 2 | -4 | 22 | 3 | . | .
Cc1ccc(OCC(=O)Nc2nc(-c3ccccn3)cs2)c(C)c1 | 43* | 53* | -3 | 7 | 41* | -3
COc1ccc(/C=N/NC(N)=S)cc1OC(=O)c1ccccc1 | 3 | 13 | -20 | 1 | . | .
CC1CN(S(=O)(=O)c2cc(C(=O)N3CCCCC3C)ccc2Cl)CC(C)O1 (centres undefined) | . | 2 | 6 | . | . | .
COc1cccc(-c2cc(N)nn2C(=O)Nc2ccc(Cl)cc2)c1 | 23* | -7 | -18 | 3 | 17* | 7
Cc1ccc(NC(=O)COC(=O)Cc2c[nH]c3ccccc23)cc1F | . | 2 | -3 | . | . | .
SMILES | PP1 counter | H9c2 protect | ATG4B inhibitor | PP5 inh | PP1 confirm | PP5 inh counter
CN(C)c1ccc(C2CNC(c3ccc(Cl)c([N+](=O)[O-])c3)c3[nH]c4ccccc4c32)cc1 (centres undefined) | 21* | 7 | 6 | 4 | 17* | 0
COc1ccccc1Oc1ccc2c(c1)C(=O)N(CC1CCCO1)C2=O (centres undefined) | -3 | -1 | -4 | 1 | . | .
CCC(C)Sc1cccc(-c2nc3ccc(Cl)cn3c2NCc2ccccc2)c1 (centres undefined) | 19* | -4 | 19 | 5 | 5 | 3
CC(C(=O)c1ccccc1)[n+]1cccc(Br)c1 (centres undefined) | 2 | 0 | -2 | 1 | . | .
O=C(CSc1nc2nc(-c3cccs3)cc(C(F)(F)F)c2c(=O)[nH]1)Nc1ccc(F)c(F)c1 | 39* | -13 | 38 | 3 | 30* | 2
CN(C)c1ccc(NC(=O)C(=O)C2C(=O)Nc3ccccc32)cc1 (centres undefined) | 21* | -7 | -3 | 1 | 1 | -1
CC(=O)c1cc2c(cc1NC(=O)Cc1ccsc1)OCO2 | 0 | 6 | 0 | 3 | . | .
C/C(CCc1oc2c(Br)cc(Br)cc2c1-c1ccc(C)o1)=N\O | 0 | -10 | 12 | 2 | . | .
O=C(C[C@H]1C/C=C/CC[C@H](Cc2ccc(F)cc2)C(=O)O[C@H](c2ccccc2)CNC1=O)NCCO | . | -3 | . | . | . | .
Nc1cccc(Nc2nc(OC(C(F)(F)F)C(F)(F)F)nc(OC(C(F)(F)F)C(F)(F)F)n2)c1 | 18* | -27 | 11 | 19* | 16* | 15*
CN1C(=O)/C(=C/c2cccc(Cl)c2)Sc2ccc(C(=O)N3CCCC3)cc21 | -3 | . | -5 | 2 | . | .
CCOc1ccc(S(=O)(=O)N2CCN(CCNS(=O)(=O)c3ccc(C)cc3)CC2)cc1 | . | -1 | -7 | . | . | .
CCCCn1c(N)c(NCCC(C)C)c(=O)[nH]c1=O | -1 | -7 | 6 | 1 | . | .
Cc1ccc(NC(=O)C(OC(=O)c2ccc(C=O)cc2)c2ccccc2)cc1Cl (centres undefined) | 22* | -11 | 38 | 2 | 12 | -3
CSc1nc(NCCN(C)C)c2sc3nc(-c4ccco4)c4c(c3c2n1)CCC4 | . | 3 | -7 | . | . | .
OC(Cc1ccnc2ccccc12)C(Cl)(Cl)Cl (centres undefined) | . | -14 | -3 | . | . | .
COc1ccc(NC(=O)NNC(=O)COc2ccc3cc(Br)ccc3c2)cc1OC | 25* | 1 | -4 | 0 | 25* | -6
O=C(CSc1nc(O)cc(=O)[nH]1)N1c2ccccc2CCc2ccccc21 | 28* | -5 | -2 | 1 | -3 | -4
C#CCOCCOCCOCCNc1nc(N2CCN(C(=O)[C@H](Cc3ccc(O)cc3)n3cc([C@@H](N)C(C)CC)nn3)CC2)nc(N2CCN(C(=O)[C@H](Cc3cc4ccccc4[nH]3)n3cc([C@@H](N)Cc4ccc(O)cc4)nn3)CC2)n1 (some centres undefined) | 22* | . | . | 4 | -10 | -1
Cc1[nH]nc2c1C(c1ccco1)C(C#N)=C(N)O2 (centres undefined) | -5 | 17 | 7 | 0 | . | .
O=C(COC(=O)c1ccc2[nH]c3c(c2c1)CCCC3)Nc1ccccc1Cl | 1 | -9 | 3 | 1 | . | .
